14 compounds from PubChem BioAssay can be followed below.

Active and inactive are the calls of the source.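 The calls were made as follows, unless noted: active = inhibition at or above 50% at 10 µM; inactive = inhibition below 50%.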

As a reminder, the inhibition is the relative decrease from the control value, in per cent.

Assay [1] can be described thus: inhibitors of TNFa-induced NFkB p65 translocation, primary screen, imaging, HUVEC, MLSMR starter and 10KST1 sets (AID 438;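 active = inhibition above 20% together with a positive visual image hit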;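 also: compound added about 3h40 before a 20 min TNFalpha stimulation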;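 as to inhibition: signal is the nuclear over cytoplasmic p65 intensity ratio per well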). Conditions: HUVEC TNFa-induced p65 nuclear translocation; cell count: measured here: nuclei count (cytotoxicity indicator), at 2.08 µM; inhibition: at 2 µM, stronger effect = higher value, 0% TNFa-plus-vehicle, 100% no-TNFa wells.
Assay [2] can be described thus: inhibitors of mutant huntingtin aggregation, primary screen, imaging, exon1htt(103Q)mCFP cells, high-content imaging (AID 483;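 active = visual image review flags a hit and inhibition of aggregation exceeds 20%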;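 also: compound exposure lasted 3 days before fixation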;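 as to nuclei count: percent of the per-plate median nuclei count of sample wells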). The note with it: exon1htt(103Q)mCFP cell line, aggregate imaging, at 2 µM; inhibition of aggregation: stronger effect = higher value; nuclei count: measured here: cell count, toxicity.
Assay [3] is described as follows: inhibitors of E-selectin induction by TNFa, primary screen, imaging, HUVEC, immunofluorescence, MLSMR starter and 10KST1 sets (AID 487;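 active = visually confirmed hit in the image check and inhibition above 20%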;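 as to inhibition: signal is fraction of cell area covered by stained E-selectin grains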;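 as to nuclei count: 100% = median nuclei count of all wells on the same plate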). The note with it: HUVEC TNFalpha-induced E-selectin immunofluorescence imaging, at 2 µM; inhibition: stronger effect = higher value; nuclei count: measured here: cell number, toxicity.
The target of assay [4] is Voltage-gated potassium channel subunit beta-2 (Rattus norvegicus) (UniProt P62483). As to the kind of experiment: KvBeta enzyme negative modulators, primary screen, biochemical, NADPH fluorescence (AID 622;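 active = fluorescence slope higher than the sample average by over 3 SD, cut at about -0.22 in these data, passing the limit was not always enough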;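 also: slope of raw intensity against log time taken from 70 to 1610 s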). The note with it: recombinant KvBeta, 4-cyanobenzaldehyde reduction, at 10 µM, stronger effect = higher value.
Chain of Voltage-gated potassium channel subunit beta-2 (Rattus norvegicus) (P62483 whole entry, looked up): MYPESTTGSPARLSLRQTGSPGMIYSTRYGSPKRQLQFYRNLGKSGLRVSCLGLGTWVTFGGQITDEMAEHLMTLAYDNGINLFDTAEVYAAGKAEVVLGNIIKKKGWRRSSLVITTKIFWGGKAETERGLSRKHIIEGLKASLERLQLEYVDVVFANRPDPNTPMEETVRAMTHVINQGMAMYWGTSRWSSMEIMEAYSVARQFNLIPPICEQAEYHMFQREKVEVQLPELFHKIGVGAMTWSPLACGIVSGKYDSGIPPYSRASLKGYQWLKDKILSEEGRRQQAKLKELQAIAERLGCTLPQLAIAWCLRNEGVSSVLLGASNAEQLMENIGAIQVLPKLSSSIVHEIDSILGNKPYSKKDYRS
Assay [5] shares this target. Put plainly: KvBeta positive modulators, primary screen, biochemical, NADPH fluorescence (AID 623;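 active = NADPH fluorescence slope more negative than the mean of all samples by about 3 SD, 99.7% confidence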;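 also: fluorescence intensity change per second fitted from 20 to 320 s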). The note with it: Recombinant KvBeta, NADPH fluorescence decrease slope, 10 min; at 10 µM; stronger effect = lower value.
For assay [6], the target named is Alpha-2C adrenergic receptor (Homo sapiens) (UniProt P18825). As to the kind of experiment: modulators of alpha2C/GIRK thallium flux, primary screen, cell-based, HEK293 alpha2C/GIRK1/2 (AID 624;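 active = fluorescence slope after compound addition differing from the mean of all screened samples at 99.7% confidence, in either direction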;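 also: slope of fluorescence ratio to pre-addition baseline per second over 15 to 24 s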). Conditions: thallium flux BTC fluorescence, at 10 µM, actives lie on both sides.
Chain of Alpha-2C adrenergic receptor (Homo sapiens) (P18825 whole entry, looked up): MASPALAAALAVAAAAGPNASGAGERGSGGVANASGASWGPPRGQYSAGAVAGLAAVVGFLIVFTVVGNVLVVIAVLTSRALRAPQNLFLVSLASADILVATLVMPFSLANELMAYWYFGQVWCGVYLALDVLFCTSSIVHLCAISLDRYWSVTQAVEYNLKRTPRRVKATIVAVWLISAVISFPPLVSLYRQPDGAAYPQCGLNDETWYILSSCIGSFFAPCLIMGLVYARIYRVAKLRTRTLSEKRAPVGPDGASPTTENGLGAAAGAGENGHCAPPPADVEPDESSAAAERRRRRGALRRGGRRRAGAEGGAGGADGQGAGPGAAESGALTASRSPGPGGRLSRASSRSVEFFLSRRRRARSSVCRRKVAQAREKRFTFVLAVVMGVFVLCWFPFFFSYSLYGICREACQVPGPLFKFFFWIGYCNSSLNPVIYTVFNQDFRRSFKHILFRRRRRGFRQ
Assay [7] can be described thus: inhibitors of Sendai virus-induced IRF3 signaling, primary screen, TLR/RLR signaling modifier project, cell-based, Sendai virus stimulus, luciferase, 10K MLSCN set (AID 602276).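 Also: firefly luciferase from ISG56 promoter only with Renilla not read in this screen; 0% = Sendai virus plus DMSO and 100% = medium plus DMSO without virus.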 Conditions: HEK293 RL24 IRF3 luciferase reporter, at 10 µM, stronger effect = higher value. On the technique in general: In a reporter assay the amount or activity of a reporter protein is the signal.

A short description of assay [8]: inhibitors of poly I:C-induced TLR3 signaling, primary screen, cell-based, poly I:C stimulus, luciferase, 10K MLSCN set (AID 602277;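 active = inhibition of the reporter signal at or above 50%; inactive = inhibition below 50%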). The note with it: HEK293-TLR3 RL24 IRF3 luciferase reporter, at 10 µM, stronger effect = higher value.

For the compound `Cc1ccc(S(=O)(=O)N2C(=O)CCC2C(=O)Nc2ccc3c(c2)OCCO3)cc1` (centres undefined), in assay [1], the cell count is 430. For the same compound, the inhibition in assay [1] is 3.8% (inactive); in assay [3] it was -32.2% (inactive); in assay [7] it was 10.3% (inactive); in assay [8], 27.4% (inactive). For the same compound, the inhibition of aggregation in assay [2] is -9.4% (inactive). For the same compound, the results for the nuclei count in assay [2] and in assay [3] were 101% and 102%, respectively. The fluorescence slope in assay [4] is -0.446 (inactive). For the same compound, the NADPH fluorescence slope in assay [5] was -2.2e-05 (inactive). For the same compound, the slope in assay [6] was 0.00315 (inactive).

As to `CCn1c(SCc2nc3ccccc3c(=O)[nH]2)nnc1-c1cccnc1`, in assay [1], the cell count came to 628. Besides, the inhibition was -11.9% (inactive) in assay [1], -66.6% (inactive) in assay [3], 21.2% (inactive) in assay [7] and 25% (inactive) in assay [8]. Moreover, the inhibition of aggregation in assay [2] was -9.6% (inactive). Besides, the nuclei count in assay [2] worked out at 107%; in assay [3], 114%. In assay [4], the fluorescence slope is -0.525 (inactive). In assay [5], the NADPH fluorescence slope is 7.8e-06 (inactive). In assay [6], the slope was 0.00487 (inactive).

Regarding `CCOC(=O)c1cc2cc(F)ccc2nc1C`, the cell count in assay [1] was found to be 646. The inhibition is 4.9% (inactive) in assay [1], -7% (inactive) in assay [3], -17.9% (inactive) in assay [7] and -45.1% (inactive) in assay [8]. Further, the inhibition of aggregation in assay [2] was 13.9% (inactive). Further, the nuclei count came out at 106% in assay [2] and 118% in assay [3]. The fluorescence slope in assay [4] was -0.612 (inactive). Besides, the NADPH fluorescence slope in assay [5] is -2.7e-05 (inactive). Further, the slope in assay [6] is 0.00327 (inactive).

On to `Cc1ccc2nc(-c3ccccn3)cc(C(=O)N3CCN(c4ncccn4)CC3)c2c1`, for which the cell count in assay [1] is 367. For the same compound, the inhibition in assay [1] is -5.9% (inactive); in assay [3], 6% (inactive); in assay [7], 4.96% (inactive); in assay [8], 8.03% (inactive). In assay [2], the inhibition of aggregation was 0% (inactive). Moreover, the nuclei count in assay [2] is 107%; in assay [3], 115%. Further, the fluorescence slope in assay [4] is -0.346 (inactive). Further, in assay [5], the NADPH fluorescence slope was -5.1e-05 (inactive). Also, in assay [6], the slope was 0.00536 (inactive).

Regarding `CCOc1ccc(S(=O)(=O)N2CCN(c3ccc(C)cc3C)CC2)cc1`, the cell count in assay [1] was 821. Moreover, the inhibition in assay [1] was 5.7% (inactive); in assay [3], -30.7% (inactive); in assay [7], -5.26% (inactive); in assay [8], 11.7% (inactive). The inhibition of aggregation in assay [2] was -66.1% (inactive). Also, the values for the nuclei count in assay [2] and in assay [3] were 98.4% and 110%, respectively. The fluorescence slope in assay [4] was -0.578 (inactive). Further, in assay [5], the NADPH fluorescence slope is -2.7e-05 (inactive). Moreover, the slope in assay [6] was 0.00897 (inactive).

For `COc1cccc(-c2cc(C(F)(F)F)nc(NCc3ccco3)n2)c1`, the cell count in assay [1] was found to be 449. Further, the inhibition was 1.7% (inactive) in assay [1], -25.2% (inactive) in assay [3], -7.28% (inactive) in assay [7] and 19.1% (inactive) in assay [8]. Further, the inhibition of aggregation in assay [2] is 28.6% (inactive). Further, the nuclei count in assay [2] came out at 97.3%; in assay [3], 94.3%. Further, in assay [4], the fluorescence slope is -0.469 (inactive). In addition, the NADPH fluorescence slope in assay [5] was -5.6e-06 (inactive). Moreover, the slope in assay [6] was 0.00562 (inactive).

With `FC(F)(F)c1cc(-c2ccccc2)nc(N2CCCCC2)n1`, the cell count in assay [1] came out at 286. For the same compound, the inhibition in assay [1] is 3.3% (inactive); in assay [3], -8.9% (inactive); in assay [7], 12.9% (inactive); in assay [8], 12.8% (inactive). For the same compound, the inhibition of aggregation in assay [2] is 3.7% (inactive). Moreover, the nuclei count in assay [2] worked out at 100%; in assay [3], 105%. Moreover, the fluorescence slope in assay [4] is -0.578 (inactive). Besides, the NADPH fluorescence slope in assay [5] is -3.3e-05 (inactive). The slope in assay [6] was 0.00434 (inactive).

With `CCS(=O)(=O)N1CCCC(C(=O)NCCc2ccc(OC)c(OC)c2)C1` (centres undefined), the cell count in assay [1] came to 709. Further, the inhibition is -12.8% (inactive) in assay [1], 45.8% (inactive) in assay [3], -5.06% (inactive) in assay [7] and -6.59% (inactive) in assay [8]. For the same compound, the inhibition of aggregation in assay [2] is -9.5% (inactive). The nuclei count in assay [2] worked out at 111%; in assay [3], 109%. Moreover, the fluorescence slope in assay [4] is -0.43 (inactive). In addition, the NADPH fluorescence slope in assay [5] was 4.5e-06 (inactive). The slope in assay [6] was 0.00594 (inactive).

Turning to `CCN1CCCC1CNC(=O)c1cc2c(=O)n(C)c3ccccc3c2n1C` (centres undefined), in assay [1], the cell count was 656. Moreover, the inhibition was -5% (inactive) in assay [1], -41.6% (inactive) in assay [3], 2.48% (inactive) in assay [7] and 40.8% (inactive) in assay [8]. Also, the inhibition of aggregation in assay [2] is -28.9% (inactive). The nuclei count in assay [2] is 113%; in assay [3] it was 114%. Also, the fluorescence slope in assay [4] was -0.55 (inactive). Also, the NADPH fluorescence slope in assay [5] was 2.6e-06 (inactive). For the same compound, the slope in assay [6] was 0.00775 (inactive).

As for `C/C(N)=C(/C#N)C(=O)CSc1nnc(Nc2cccc(C)c2)s1`, the cell count in assay [1] was determined as 451. In addition, the inhibition in assay [1] was 2.9% (inactive); in assay [3] it was -79.4% (inactive); in assay [7] it was -7.88% (inactive); in assay [8], -32.1% (inactive). Moreover, in assay [2], the inhibition of aggregation is 5.1% (inactive). Also, the nuclei count was determined as 101% in assay [2] and 130% in assay [3]. Besides, the fluorescence slope in assay [4] is -0.492 (inactive). Moreover, the NADPH fluorescence slope in assay [5] was -3.5e-05 (inactive). Besides, in assay [6], the slope is 0.00453 (inactive).

In the case of `Cc1cc(NC(=O)c2ccc3c(c2)C(=O)N(Cc2cccnc2)C3=O)no1`, the cell count in assay [1] was 770. Besides, the inhibition in assay [1] was -6.4% (inactive); in assay [3] it was -127% (inactive); in assay [7] it was -5.06% (inactive); in assay [8] it was -11.7% (inactive). For the same compound, the inhibition of aggregation in assay [2] is 1.8% (inactive). Further, the nuclei count was determined as 107% in assay [2] and 128% in assay [3]. Further, the fluorescence slope in assay [4] is -0.615 (inactive). Also, the NADPH fluorescence slope in assay [5] is 1.2e-05 (inactive). For the same compound, in assay [6], the slope is 0.00422 (inactive).

Consider `COc1cc(C2N3CC4(C)CN2CC(C)(C3)C4)ccc1O` (centres undefined), for which the cell count in assay [1] stood at 309. The inhibition is -4.3% (inactive) in assay [1], -33.6% (inactive) in assay [3], 0.715% (inactive) in assay [7] and 25.8% (inactive) in assay [8]. Also, the inhibition of aggregation in assay [2] is 15.8% (inactive). The figures for the nuclei count in assay [2] and in assay [3] were 74.7% and 100%, respectively. Also, in assay [4], the fluorescence slope is -0.345 (inactive). Further, the NADPH fluorescence slope in assay [5] was -5.2e-07 (inactive). For the same compound, the slope in assay [6] was 0.0063 (inactive).

Regarding `COc1ccc(C2/C(=C(/O)c3ccccc3)C(=O)C(=O)N2C)cc1` (centres undefined), the cell count in assay [1] turned out to be 424. For the same compound, the inhibition in assay [1] was -0.5% (inactive); in assay [3], -25.9% (inactive); in assay [7], 14.9% (inactive); in assay [8], 37.5% (inactive). Further, the inhibition of aggregation in assay [2] was 7.8% (inactive). For the same compound, the nuclei count in assay [2] is 106%; in assay [3] it was 110%. Also, the fluorescence slope in assay [4] is -0.369 (inactive). Also, in assay [5], the NADPH fluorescence slope is 4.1e-06 (inactive). The slope in assay [6] was 0.00577 (inactive).

In the case of `CCOC(=O)CN(C(=O)CSc1nnc(-c2ccncc2)n1CCCN(C)C)c1ccccc1`, the cell count in assay [1] was 570. The inhibition in assay [1] was -11.3% (inactive); in assay [3] it was -14.2% (inactive); in assay [7], 14.2% (inactive); in assay [8] it was 30.4% (inactive). Besides, the inhibition of aggregation in assay [2] is 12.2% (inactive). In addition, the nuclei count in assay [2] was found to be 89.1%; in assay [3], 92.8%. Also, the fluorescence slope in assay [4] is -0.615 (inactive). In addition, in assay [5], the NADPH fluorescence slope is -1.7e-05 (inactive). Further, the slope in assay [6] was 0.00606 (inactive).
